Inconclusive results are not listed. Active and inactive are the calls of the source. The calls were made as follows, unless noted: active = hit-call score of the fitted dose curve at least 0.9, where 1 is the maximum; inconclusive = response in the unintended direction; inactive = score below 0.9.
Legend:
[1] = system: SRY-box transcription factor 17 (SOX17) Protein Expression, Deisenroth Lab, SOX17 (gene 64321); experiment: CCTE_Deisenroth_DEVTOX-GLR_Pluri_SOX17: CCTE's DevTox GLR-Pluri Assay Evaluation of SRY-box transcription factor 17 (SOX17) Protein Expression, Deisenroth Lab (AID 2284427)
In short: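 Readout: percent SOX17+ cells (SOX17+ count/cell count) by high-content imaging of an inducible fluorescent reporter, corrected for 0.2% DMSO solvent control. RUES2-GLR cells, 48 h differentiation, dosed twice at 24 h intervals, 1 nM - 200 uM.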

[2] = system: SRY-box transcription factor 2 (SOX2) Protein Expression, Deisenroth Lab, SOX2 (gene 6657); experiment: CCTE_Deisenroth_DEVTOX-GLR_Pluri_SOX2: CCTE's DevTox GLR-Pluri Assay Evaluation of SRY-box transcription factor 2 (SOX2) Protein Expression, Deisenroth Lab (AID 2284428; active = hit-call score of the fitted dose curve at least 0.9, where 1 is the maximum; inactive = score below 0.9)
In short: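 RUES2-GLR (human pluripotent), 48 h post-dosing, 2 exposures q24h, 1 nM–200 uM 10-pt. Fixed, nuclear dye, high-content imaging 5 fields/well. Endpoint: % SOX2+ cells (SOX2+/total count) vs 0.2% DMSO; n≥4.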

[3] = system: Brachyury (BRA) Protein Expression, Deisenroth Lab, TBXT (gene 6862); experiment: CCTE_Deisenroth_DEVTOX-GLR_Pluri_BRA: CCTE's DevTox GLR-Pluri Assay Evaluation of Brachyury (BRA) Protein Expression, Deisenroth Lab (AID 2284429)
In short: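 Human pluripotent RUES2-GLR cells, seeded 24 h, were differentiated 48 h in defined media with two chemical doses at 24-h intervals (10-point, 1 nM - 200 uM). Readout: percent BRA+ cells by fluorescent reporter imaging, minus 0.2% DMSO control.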

[4] = CCTE_Deisenroth_DEVTOX-GLR_Pluri_CellCount: Viability Assessment in CCTE's DevTox GLR-Pluri Assay Evaluation of Total Cell Counts, Deisenroth Lab (AID 2284430; active = hit-call score of the fitted dose curve at least 0.9, where 1 is the maximum; inactive = score below 0.9)
In short: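 RUES2-GLR human pluripotent cells, seeded 24 h, then differentiated 48 h with two chemical exposures 24 h apart; 10-point series 1 nM - 200 uM. Fixed, nuclear-stained, imaged (5 fields/well); nuclei count as % change vs 0.2% DMSO.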

Measured: outcome

O=P1(N(CCCl)CCCl)NCCCO1 (centres undefined)
inactive: all assays above
